Assay outcomes as filed in PubChem.
Rows were chosen to be rich in hits. Some 2.7% of all compounds tested hit in one or more screens of this group.
PAX8 inh HTS: inhibitors of PAX8-driven TPO luciferase reporter, primary screen, RMG-I cells, single concentration | SteadyGlo, 24 h | AID 652154, 2013 | inhibition, % at 12.6 µM | hit rate 1.2% among 360,000;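 active = mean replicate inhibition at least 60% with every replicate also reaching 60%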;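 note: luciferase light reporting Pax8 driven TPO promoter activity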
PGC1a acetyl inh: inhibitors of PGC1a acetylation signal, primary screen, cell-based, U2OS, AlphaScreen, inhibitor mode | AlphaScreen anti-acetyl-lysine; with virally co-expressed GCN5 acetyltransferase | inhibition, % at 15.6 µM | hit rate 0.17% among 350,000;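 active = every replicate shows inhibition of at least 40%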
EWS-Fli inh: EWS/Fli-driven NR0B1 reporter inhibitors, primary screen, A673 cells, NR0B1 luciferase, luminescence, MLPCN library | viability-normalised | inhibition, % at 12.6 µM | hit rate 0.67% among 350,000 | AID 651661, 2012;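 active = mean inhibition of at least 50% after viability correction, with every replicate also passing that limit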;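 note: firefly luciferase signal divided by Alamar Blue viability fluorescence both relative to DMSO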
INS-1E GSIS act: GLuc luminescence reporter in INS-1E cells, primary screen for activators of glucose-dependent secretion of insulin | INS-1E GLuc reporter insulin secretion, 2-3 h | activation, % at 16.6 µM | hit rate 0.61% among 370,000 | AID 743287, 2014;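 active = lowest replicate activation of at least 40%, so every replicate reaches that level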
HIV Env fusion: inhibitors of HIV-1 Env-driven cell-cell fusion, primary screen, HeLa-JRFL effector, CEM21 target cells, luciferase; inhibition, % at 12.3 µM; hit rate 1.1% among 360,000;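 active = mean replicate inhibition score of at least 50 and every replicate individually at or above 50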
F508del corr: F508del CFTR correction, initial screen, CFBE line, single point | CFBE cells, YFP halide quenching; stimulated with forskolin plus potentiator P3; % fluorescence drop versus neutral controls | activity (quench increase), % at 7.58 µM | hit rate 0.36% among 350,000 | AID 720511, 2013;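 active = mean added fluorescence quench of at least 8% versus neutral control, with both replicates also reaching 8%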;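 note: cells transiently co-express mutant CFTR-F508del with the halide-sensitive YFP; corrector assay measuring rescue of mutant channel to the surface after 24 h compound exposure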
Numbers stand for hits; i = inactive; nt = not tested or not shown; ! = a repeat was not active; [ ] = dose if it differs, or a comment.

SMILES	PAX8 inh HTS	PGC1a acetyl inh	EWS-Fli inh	INS-1E GSIS act	HIV Env fusion	F508del corr
COCC(=O)N1CC2(C1)[C@H](c1ccccc1)[C@@H](CO)N2C(=O)c1ccncc1	i	i	i	i	nt	i
OC[C@@H]1[C@@H](c2ccc(C#CC3CCCC3)cc2)[C@H]2CN(CCC(F)(F)F)CCCCN12	i	i	i	170	nt	i
CCOC(=O)[C@@H]1[C@H]2COc3ccc(Br)cc3[C@@H]2N2C(=O)N(c3ccc(F)cc3)C(=O)[C@@]12C	i	i	i	i	99.9	i
C[C@H](CO)N1C[C@H](C)[C@@H](CN(C)CC2CCOCC2)Oc2ncc(C3=CCCCC3)cc2C1=O	i	i	i	i	i	i
C=CCOC(=O)C1=C(C)NC(SCC(=O)Nc2ccc(C)c(Cl)c2)=C(C#N)C1c1ccco1 (configuration not stated)	i	i	nt	nt	55	nt
COC(=O)C1=C(C)N(Cc2ccccc2)C(=S)N[C@H]1c1ccc(Br)cc1	i	i	i	i	67	i
CNC[C@@H]1OCCCC[C@H](C)Oc2ccc(NC(=O)Nc3cccc4ccccc34)cc2C(=O)N([C@@H](C)CO)C[C@H]1C	i	i	i	nt	i	i
COC(=O)[C@H](C(C)C)N(Cc1ccccc1)S(=O)(=O)CCN1CCCC1	i	i	i	i	i	i
COc1c(F)cc2[nH]c3c(c2c1F)CCNC3=O	i	nt	i	i	65	i
C=CCNc1nc2c(c(=O)n(C)c(=O)n2C)n1CCCCCC	nt	nt	nt	nt	92.1	nt
Cc1ccc(-c2ccc3c(c2)O[C@H](CN(C)C(=O)Nc2ccc(F)cc2)[C@@H](C)CN([C@@H](C)CO)S3(=O)=O)cc1	nt	i	i	i	i	12
C[C@H]1CCCCO[C@@H](CN(C)S(=O)(=O)c2cn(C)cn2)[C@@H](C)CN([C@@H](C)CO)C(=O)c2cc(NS(=O)(=O)c3ccc(Cl)cc3)ccc2O1	i	i	i	i	i	i
COc1ccc2c3c([nH]c2c1)[C@@H](CO)N(C(=O)Nc1cccc(F)c1)CC31CN(S(=O)(=O)c2cccc(C)c2)C1	nt	nt	i	i	80[16.7 µM]	i
O=C(O)C[C@H]1C=C[C@H](NC(=O)Nc2ccccc2)[C@@H](CO)O1	i	i	i	i	i	i
Cc1noc(C)c1S(=O)(=O)N(C)C[C@@H]1Oc2ccc(NC(=O)Nc3ccccc3)cc2CC(=O)N([C@@H](C)CO)C[C@H]1C	i	i	i	i	i	i
CCC(=O)N(C)C[C@@H]1Oc2ncc(-c3ccccc3F)cc2C(=O)N([C@H](C)CO)C[C@@H]1C	nt	i	i	i	i	i
Cc1nc2ccccc2n1/N=C/c1ccc([N+](=O)[O-])s1	62	nt	i	i	i	nt
NS(=O)(=O)c1ccc(NC(=O)c2cccc3ccccc23)cc1	i	i	i	i	i	i
CC(C)NC(=O)N(C)C[C@@H]1Oc2ncc(C#CC3(O)CCCC3)cc2C(=O)N([C@@H](C)CO)C[C@@H]1C	nt	i	i	i	i	i
C[C@H]1CN([C@@H](C)CO)C(=O)Cc2cc(NC(=O)CCCCCC(=O)Nc3ccccc3N)ccc2O[C@H]1CN(C)CC1CCCCC1	i	i	59.9	i	i	i
CCOc1ncccc1C(=O)OCc1ccc(C#N)cc1	i	nt	nt	55	i	nt
Cc1cc(OCC(=O)NNC(=O)c2cnccn2)cc(C)c1Cl	i	85	nt	i	i	i
COc1ccc(-c2cccc(NS(=O)(=O)c3ccccc3[N+](=O)[O-])c2)nn1	i	i	i	i	i	i
N#Cc1cccnc1Nc1cccc(Cl)c1	i	i	i	59	nt	i
